# Reference: PubChem BioAssay (NCI)
# Compounds without any hit were thinned out: in the full panel of roughly 83,000, 20% have a hit.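 Activity criterion: percent growth below 10, measured after cells in 96-well plates were exposed to a single compound concentration for 48 hours.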 A number with no mark means an inactive call. Calls of active or inactive are those of the source.
# Test system: HL-60(TB) leukemia
# Assay: NCI-60 one-dose screen, 48 h (100 = growth as untreated, 0 = no growth, -100 = all killed)
# Conditions: 10 µM unless noted
row,Structure (SMILES),growth
1,N#Cc1c(N)nc2c(nnn2-c2cccc(Br)c2)c1N,95.9%
2,COc1ccc(/C=C2\N=C(c3ccccc3)N(c3cc(OC)c(OC)cc3C(=O)N3N=C(C)CC3=O)C2=O)cc1,107%
3,CCOC(=O)c1c(C)[nH]c(CO)c1C,97.1%
4,COC(=O)[C@@H](NC(=O)[C@@H](OC)[C@@H]1Cc2cc3cc(OC4CC(OC5CC(O)C(O)C(C)O5)C(O)C(C)O4)c(C)c(O)c3c(O)c2C(=O)[C@H]1OC1CC(OC2CC(OC3CC(C)(O)C(O)C(C)O3)C(O)C(C)O2)C(O)C(C)O1)C(C)C (some centres undefined),52.4%
5,Cc1ccc(NS(=O)(=O)c2ccc3c(c2)C2OCCC2C(c2ccc(C(=O)C(C)C)cc2)N3)cc1C (centres undefined),20.4%
6,COCCOC(=O)COc1ccc(OC)cc1,90.7%
7,CC(C)(N)CO[C@H]1C[C@H]2CC[C@@]1(C)C2(C)C,111%
8,O=C1C(Cl)=C(Nc2ccccc2)C(=O)c2ccccc21,-19.5% (active)
9,CC(C)C/C(=N\NC(=O)c1ccncc1)c1cc(Cl)ccc1O,-32.3% (active)
10,O=c1oc2c([nH]c3ccc4ccccc4c32)c2ccccc12,129%
11,O=C(/C=C/c1ccc([N+](=O)[O-])cc1)c1ccc2c3c(cccc13)CC2,14.4%
12,O=C(CN1CCNCC1)N1CCOCC1,68.5%
13,O=C1c2cccnc2C(=O)c2nc3cc(N4CCN(C5CC5)CC4)ccc3nc21,-43.1% (active)
14,N#C/C(=C\c1ccc(Br)cc1)n1nnc2cc(F)c(F)cc21,-16.2% (active)
